The text below walks through data of PubChem BioAssay (Tox21).

Records with an inconclusive call do not appear. A number with no mark means an inactive call. Calls of active or inactive are those of the source. The call rests on the fitted dose curve; in most records, active means well fitted inhibition curve with a large enough effect in the repeat runs; inconclusive means weak or mixed curves; inactive means no such curve, though single readings can be large or run the other way. Positions of bridges follow the written chain, without caps; N, C: chain ends. Non-standard residues stand in square brackets, D forms with d. Residues, ends and D or L forms follow the SMILES beside them. *: point of attachment. pGlu = O=C1CC[C@@H](C(=O)O)N1; X2 = CC[C@H](C)CCCCC(=O)*; Thz = O=C(O)[C@@H]1CSCN1; Dab = NCC[C@H](N)C(=O)O
On the % scale 0 is the no-effect control and ±100 the full control effect; potency means the concentration at half of the fitted maximal effect.

This assay can be described thus: qHTS assay to identify small molecule antagonists of the thyroid receptor (TR) signaling pathway (AID 743065). Further: nearly all actives have a fitted effect of over 55% in size. The note with it: GH3.TRE-Luc, T3-stimulated luciferase inhibition, 23.5 h; series mostly up to 70.3 µM; activity, negative = inhibition: at the top concentration. The source says:
U.S. Tox21 Program National Center for Advancing Translational Sciences [NCATS] NIH Chemical Genomics Center [NCGC] U.S. Environmental Protection Agency [EPA] National Institutes of Environmental Health Sciences [NIEHS] National Toxicology Program [NTP] U.S. Food and Drug Administration [FDA] Tox21 Assay Overview: Thyroid receptor (TR), a nuclear hormone receptor, plays an important role in development, proliferation, differentiation, metabolism, brain function, and cardiovascular system. […] To profile the Tox21 10K compound library in TR signaling, a cell-based GH3-TRE-Luc assay (GH3.TRE-Luc cell line, developed by the laboratory of Dr. Albertinka J. Murk, Wageningen University) was used to measure the inhibition of TR. GH3 (rat pituitary tumor) cells stably expressing a TR activity sensor consisting of two TR response elements and a luciferase reporter gene.
Tox21 Assay Protocol Summary: GH3.TRE-Luc cells were dispensed at 1500 cells/4 uL/well into 1536-well white solid bottom plates using a Multidrop Combi dispenser (Thermo Fisher Scientific Inc., Waltham, MA). After the assay plates were incubated at 37 C for 4 hours, 23 nL of library compound or DMSO controls was transferred to the assay plates by a pintool station (Kalypsys, San Diego, CA), followed by addition of 1 ul of T3 (1 nM, final concentration in the wells) to stimulate TR transactivation. The assay plates were incubated at 37 C for 23.5 h, and then 1 uL of CellTiter-Fluor reagent (Promega, Madision, WI) of measuring cytotoxicity was added to each well using a Bioraptr Flying Reagent Dispenser (FRD) workstation (Beckman Coulter, Indianapolis, IN, USA). The plates were incubated at 37 C and 5% CO2 for additional 30 min, and fluorescence intensity was measured by a ViewLux plate reader (PerkinElmer, Shelton, CT). For measuring luciferase reporter gene activity, 4 uL of ONE-Glo Luciferase Assay reagent (Promega) was added to each well using a Bioraptr FRD (Beckman Coulter), followed by 30 min incubation at room temperature. The luminescence intensity of plates was recorded by a ViewLux plate reader (PerkinElmer, Shelton, CT).
For orientation: qHTS replaces the single test concentration by a dilution series.
`CCOC(=O)c1c[nH]c2cc(OCC(C)C)c(OCC(C)C)cc2c1=O`: the “activity, negative = inhibition” value is 0.641%. Same read-out and setting: as for `CC(C)[C@H](N)C(=O)OCC(CO)OCn1cnc2c(=O)[nH]c(N)nc21` (stereo not given in full), the figure is 0.245%; as for `O=P(O)(O)C(O)(Cc1cnc2ccccn12)P(=O)(O)O`, 7.34%.

As for `CC(O)[C@H]1CC[C@H]2[C@@H]3CC[C@@H]4C[C@@H](O)CC[C@]4(C)[C@H]3CC[C@]12C` (stereo not given in full), the “activity, negative = inhibition” value was 0.565%. `Nc1nc2[nH]cc(CCc3ccc(C(=O)N[C@@H](CCC(=O)O)C(=O)O)cc3)c2c(=O)[nH]1`: the “activity, negative = inhibition” value was -12.3%. Still for that read-out and setting: as for `CC(=O)N(CC(C)C(=O)O)c1c(I)cc(I)c(N)c1I` (stereo not given), the figure is 4.78% [at 32.5 µM]; as for `CC(=O)OCC(=O)[C@@]1(O)[C@H](C)C[C@H]2[C@@H]3C[C@H](F)C4=CC(=O)C=C[C@]4(C)[C@H]3[C@@H](O)C[C@@]21C`, -4.5%. As to `CCCCCc1ccc(C)cc1O`, the Potency was 26.6 µM (active).

With `CCCCCCCCCCCCCCCC(=O)OCC(COC(=O)CCCCCCCCCCCCCCC)OC(=O)CCCCCCCCCCCCCCC`, the “activity, negative = inhibition” value is 7.79%. Regarding `CO/N=C(\C(=O)N[C@@H]1C(=O)N2C(C(=O)O)=CCS[C@H]12)c1csc(N)n1`, the “activity, negative = inhibition” value was -0.151%. The same measure, in the same setting: to `CC(=O)N[C@@H]1C(O[C@H]2O[C@H](C(=O)O)C(O)[C@H](O)[C@H]2O)[C@H](O)[C@@H](CO)O[C@H]1O[C@@H]1C(C(=O)O)O[C@@H](O[C@H]2[C@H](O)[C@@H](CO)OC(O)[C@@H]2NC(C)=O)[C@H](O)[C@H]1O` (stereo not given in full) belongs 11.7%. For the molecule `CCCCCCCCCCCCCCCCOCCOCCOCCOCCOCCOCCOCCOCCOCCOCCOCCOCCOCCOCCOCCOCCOCCOCCOCCOCCO`, the Potency is 26.6 µM (active).

Consider `CC(C)C(=O)OCC(=O)[C@@]12O[C@H](C3CCCCC3)O[C@@H]1C[C@H]1[C@@H]3CCC4=CC(=O)C=C[C@]4(C)[C@H]3[C@@H](O)C[C@@]12C`, for which the Potency is 10.6 µM (active).

Consider `CCN1C(=O)NC(c2ccccc2)C1=O` (stereo not given), for which the “activity, negative = inhibition” value is 7.44% [at 32.5 µM]. As for `C=C1/C(=C\C=C2/CCC[C@]3(C)[C@@H]([C@H](C)OCCC(C)(C)O)CC[C@@H]23)C[C@@H](O)C[C@@H]1O`, the Potency is 37.6 µM (active). As for `CC(=O)Oc1cccc(C(=O)O)c1OC(C)=O`, the “activity, negative = inhibition” value was 0.359%.

In the case of `O=C1CC[C@@H](C(=O)N2CSC[C@H]2C(=O)O)N1` ([pGlu]-[Thz]-OH), the “activity, negative = inhibition” value is 1.83%. On the same count and under the same terms, as for `COc1cc(/C=C/C(=O)N2CCN(CC(=O)N3CCCC3)CC2)cc(OC)c1OC`, the figure is 1.64%. On to `COc1cc([C@@H]2c3cc4c(cc3C(O[C@@H]3O[C@@H]5COC(c6cccs6)O[C@H]5[C@H](O)[C@H]3O)C3COC(=O)[C@@H]32)OCO4)cc(OC)c1O` (stereo not given in full), for which the Potency was 0.531 µM (active). Regarding `C=C1C(=O)O[C@H]2[C@H]1CC/C(C)=C\CC[C@@]1(C)O[C@@H]21`, the Potency is 7.5 µM (active). In the case of `C[C@]12CC[C@@H]3c4ccc(OC(=O)c5ccccc5)cc4CC[C@H]3[C@@H]1CC[C@@H]2O`, the “activity, negative = inhibition” value was -0.369%.

As for `CO[C@H]1C[C@@H]2CC[C@@H](C)[C@@](O)(O2)C(=O)C(=O)N2CCCC[C@H]2C(=O)O[C@H]([C@H](C)C[C@@H]2CC[C@@H](OCCO)[C@H](OC)C2)CC(=O)[C@H](C)/C=C(\C)[C@@H](O)[C@@H](OC)C(=O)[C@H](C)C[C@H](C)/C=C/C=C/C=C/1C`, the Potency is 0.0027 µM (active). Consider `O=C(O)CCC/C=C\C[C@@H]1[C@@H](/C=C/[C@@H](O)COc2cccc(Cl)c2)[C@H](O)C[C@@H]1O`, for which the “activity, negative = inhibition” value was 12.4%. With `CC[C@H](C)CCCCC(=O)N[C@@H](CCN)C(=O)N[C@H](C(=O)N[C@@H](CCN)C(=O)N[C@H]1CCNC(=O)[C@@H]([C@H](C)O)NC(=O)[C@H](CCN)NC(=O)[C@H](CCN)NC(=O)[C@H](CC(C)C)NC(=O)[C@@H](CC(C)C)NC(=O)[C@H](CCN)NC1=O)[C@@H](C)O` (X2-[Dab]T[Dab][Dab][Dab][dL]L[Dab][Dab][dT]; lactam 4-C), the “activity, negative = inhibition” value is 6.21% [at 32.5 µM]. `COc1ccc2c(c1)OC(C)(C)C(c1ccccc1)C2c1ccc(OCCN2CCCC2)cc1` (stereo not given): the Potency was 9.44 µM (active).

In the case of `CCOC(=O)Cc1cccc(-c2cc(CCCCCCc3ccc(O[C@H]4O[C@H](COC(C)=O)[C@@H](OC(C)=O)[C@H](OC(C)=O)[C@@H]4OC(C)=O)c(-c4cccc(CC(=O)OCC)c4)c3)ccc2O[C@H]2O[C@H](COC(C)=O)[C@@H](OC(C)=O)[C@H](OC(C)=O)[C@@H]2OC(C)=O)c1`, the “activity, negative = inhibition” value is -0.158%. The same measure, in the same setting: to `OC[C@H]1O[C@@H](n2cnc3c2NC=NC[C@H]3O)C[C@@H]1O` belongs 0.415%; to `COc1ccc2cc([C@H](C)CO)ccc2c1`, 9.87%; to `CCCCCCCCCCCC(=O)OC[C@@H](O)C1OC[C@H](O)[C@H]1O` (stereo not given in full), 0.997%. `CCc1ccc2c(c1)N(CC(C)CN(C)C)c1ccccc1S2` (stereo not given): the Potency is 11.9 µM (active). On to `C[C@]12CC[C@@H]3c4ccc(OS(=O)(=O)O)cc4CC[C@H]3[C@@H]1CCC2=O`, for which the “activity, negative = inhibition” value was 13.7%. Same read-out and setting: as for `Cn1c(=O)c2c(ncn2CCOC(=O)C(C)(C)Oc2ccc(Cl)cc2)n(C)c1=O`, the figure is 11.1%; as for `CN[C@@H]1[C@@H](O)[C@@H](O[C@@H]2[C@@H](O)[C@H](O[C@H]3O[C@H](CN)[C@@H](O)[C@H](O)[C@H]3O)[C@@H](N)C[C@H]2NC(=O)C(O)CN)OC[C@]1(C)O` (stereo not given in full), 2.4%; as for `CC[C@H]1NC(=O)[C@@H](NC(=O)c2ncccc2O)[C@@H](C)OC(=O)[C@H](c2ccccc2)NC(=O)[C@@H]2CC(=O)CCN2C(=O)[C@H](Cc2ccccc2)N(C)C(=O)[C@@H]2CCCN2C1=O`, -8.87%. Same read-out and setting: as for `CCCC(=O)Nc1ncnc2c1ncn2[C@@H]1O[C@@H]2COP(=O)(O)O[C@H]2[C@H]1OC(=O)CCC`, the figure is 12.6%; as for `CN1c2c(nc(N)[nH]c2=O)NCC1CNc1ccc(C(=O)NC(CCC(=O)O)C(=O)O)cc1` (stereo not given), 6.7%; as for `CS(=O)(=O)NC(=O)CCC/C=C\C[C@H]1C(=O)C[C@@H](O)[C@@H]1/C=C/[C@H](O)COc1ccccc1`, -7.07%. As to `NC(=O)OC[C@@H]1[C@H](NC(=O)/C(=N\OCC(=O)O)c2csc(N)n2)C(=O)N1S(=O)(=O)O`, the “activity, negative = inhibition” value was 5.24%. On the same count and under the same terms, to `CC1(C)[C@@H]2CC[C@@]1(C)[C@H](OC(=O)CSC#N)C2` belongs -9.5%.

Regarding `CN1CCCC(CN2c3ccccc3Sc3ccccc32)C1` (stereo not given), the Potency was 11.9 µM (active).
